Methyltransferases – Primary Screen for Target Class Profiling of Small Molecule Inhibitors of Methyltransferases; purified enzyme, MTase-Glo SAH luminescence; active compounds read low; calls only at 40 µM; 3.9% of 25,000 active; call rule not given here
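Each enzyme was assayed with SAM and its substrate. SAH formation detected by MTase-Glo luminescence; single-point 40 uM screen[…].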
Each line names hits and unclear results; the compound was inactive in the other large screens; ! = not active in a repeat. The full list was thinned out, with hits kept by preference.

CC(C(=O)NCc1cccs1)n1ccc2cc(S(=O)(=O)N3CCCC3)ccc21 (stereo not drawn)	none
COc1ccccc1CNC(=O)C1(C)Cn2nc(-c3ccccc3)cc2C(=O)N1c1cccc(C)c1C (stereo not drawn)	none
CCCn1c(=O)c2cc(Cl)ccc2n2c(=O)n(CC(=O)Nc3cc(F)ccc3F)nc12	none
CCCN1C(=O)c2c(C(=O)NCc3ccc(OCC)cc3)ncn2CC1(C)C(=O)NCc1ccc(F)cc1 (stereo not drawn)	none
Cc1ccc(C(=O)C(C)n2nc3n(CC(C)C)c(=O)c4ccc(C(=O)NCC(C)C)cc4n3c2=O)cc1C (stereo not drawn)	none
CCOc1ccccc1CN1C(=O)c2cc(C(C)(C)C)nn2CC1(C)C(=O)NC1CCCCC1 (stereo not drawn)	none
Cc1ccc(Cn2c(=O)c3ccccc3n3c(CCC(=O)Nc4ccccc4)nnc23)cc1	none
NC(=Nc1ccc(CCNCc2cccc(Cl)c2)cc1)c1cccs1	Methyltransferases active
COC(=O)C1=CO[C@@H](O[C@@H]2O[C@H](CO)[C@@H](O)[C@H](O)[C@H]2O)[C@@H]2C(CO)=CC[C@H]12	none
CCN(CC)CCCNC(=O)CCc1nnc2n(Cc3ccc(F)cc3)c(=O)c3ccccc3n12	Methyltransferases active
CCOCCCNC(=O)c1cc2n(n1)CC(C)(C(=O)NCCC(C)C)N(C)C2=O (stereo not drawn)	none
Cc1ccc(CNC(=O)C2(C)Cn3c(nc4ccccc43)C(=O)N2Cc2cccc(C)c2)cc1 (stereo not drawn)	none
COc1ccc(/C=C/C(=O)O[C@@H]2[C@@H](O[C@@H]3O[C@H](CO)[C@@H](O)[C@H](O)[C@H]3O)[C@@H](O)[C@H](O[C@H]3C4C=CO[C@@H](O[C@@H]5O[C@H](CO)[C@@H](O)[C@H](O)[C@H]5O)C4[C@@]4(CO)O[C@@H]34)O[C@H]2C)cc1 (stereo partly drawn)	none
CCCn1c(=O)c2cc(Cl)ccc2n2c(SCC(=O)Nc3cccc(C)c3)nnc12	none
CCc1ccccc1NC(=O)CSc1nnc2n(Cc3ccc(C)cc3)c(=O)c3ccccc3n12	none
COc1ccc(OC)c(N2C(=O)c3cc4ccc(OC)cc4n3CC2(C)C(=O)NC2CCCCC2)c1 (stereo not drawn)	none
Oc1ccc(/C=C/c2ccc(/C=C/c3ccc(O)cc3)c(Br)c2)cc1	none
Cc1ccc(CCNC(=O)C2CCN(c3cc(C(F)(F)F)ncn3)CC2)cc1	none
CCCCCNc1nc2c(S(=O)(=O)c3ccc(C)cc3)nnn2c2ccccc12	none
COCCN1C(=O)CSc2c(c(C)nn2-c2ccccc2)C1C(=O)NCc1ccccc1OC (stereo not drawn)	none
CC1(C(=O)NC2CCCCCC2)Cn2c(cc3sccc32)C(=O)N1c1ccc(Cl)cc1 (stereo not drawn)	none
CC(C)n1c(=O)c2ccc(C(=O)NC3CCCCC3)cc2n2c(=O)n(CC(=O)NC3CCCC3)nc12	none
C=C1C(=O)O[C@@H]2C=C(COC(C)=O)CC/C=C(\CO)CC[C@@H]12	Methyltransferases active
Cc1cc(N2CCOCC2)ccc1Nc1nc(NC2CCCCC2)c2[nH]cnc2n1	Methyltransferases active
CCOc1cccc(C2c3cccn3-c3sc4c(c3CN2C(=O)Nc2ccc(C)cc2)CCCC4)c1 (stereo not drawn)	none
Cc1ccc(CNC(=O)CCn2ccc3cc(S(=O)(=O)N4CCCCC4)ccc32)o1	none
CC1(CO)CC[C@]2(C(=O)O[C@@H]3O[C@H](CO)[C@@H](O)[C@H](O)[C@H]3O)CC[C@]3(C)C(=CCC4[C@@]5(C)CC[C@H](O[C@@H]6O[C@H](C(=O)O)[C@@H](O)[C@H](O)[C@H]6O)C(C)(C)C5CC[C@]43C)C2C1 (stereo partly drawn)	none
COc1cccc(-c2cc(C3CCN(S(=O)(=O)c4cccc(OC)c4)CC3)[nH]n2)c1	none
CCC(C)NC(=O)c1ccc2c(=O)n(CC(C)C)c3nn(CC(=O)Nc4ccc(C)c(C)c4)c(=O)n3c2c1 (stereo not drawn)	none
CC1CN(c2cc3c(cc2F)c(=O)c(C(=O)O)cn3-c2ccc(F)cc2F)CCN1 (stereo not drawn)	none
CCOc1ccc(CN2C(=O)c3cc4ccccc4n3CC2(C)C(=O)NCc2ccccc2OC)cc1OC (stereo not drawn)	none
O=C(/C=C/c1ccc(O)cc1)OCC1=CC2OC(=O)C3=CO[C@@H](O[C@@H]4O[C@H](CO)[C@@H](O)[C@H](O)[C@H]4O)[C@H]1[C@@H]32 (stereo partly drawn)	none
Cc1ccc(CCNC(=O)Cn2ccc3cc(S(=O)(=O)N4CCC(C)CC4)ccc32)cc1	none
CCCN1C(=O)c2c(C(=O)NCc3ccccc3OCC)ncn2CC1(C)C(=O)NCc1ccc(C)cc1 (stereo not drawn)	none
COc1cc(/C=C/C(=O)OCC2OC(OC3(CO)OC(CO)C(O)C3O)C(O)C(O)C2O)ccc1O (stereo not drawn)	Methyltransferases active
O=C1C(SCCO)=C(SCCO)C(=O)c2ccccc21	Methyltransferases active
COc1ncccc1-c1cc(-c2c(C)noc2C)c2cncn2c1	none
C=C1CCC[C@]2(C)CC[C@@](O)(C(=C)C(=O)O)C[C@@H]12	none
Cc1ccc(Cn2c(=O)c3ccccc3n3c(SCC(=O)NC(C)C)nnc23)cc1	none
O=S(=O)(Nc1cccnc1)c1ccc(Cl)c(-c2nnc(-c3ccccc3)o2)c1	none
CNC(=O)c1cc(Oc2ccc3nc(N[C@@H]4CCCC[C@H]4O)sc3c2)ccn1	none
O=C(O)c1ccc(OC2OC(CO)C(O)C(O)C2O)cc1 (stereo not drawn)	none
COc1ccc(-c2cc3n(n2)CC(C)(C(=O)NCc2ccccc2)N(CCc2ccc(SC)cc2)C3=O)cc1 (stereo not drawn)	none
Cn1cc(-c2cnc3ccc4ccc(CS(=O)(=O)NCc5ccccn5)cc4c(=O)c3c2)cn1	Methyltransferases active
O=C(c1c(F)ccc(NS(=O)(=O)N2CC[C@@H](F)C2)c1F)c1c[nH]c2ncc(-c3cnc(C4CC4)nc3)cc12	none
CC(C)(C)c1cc2n(n1)CC(C)(C(=O)NC1CCCCC1)N(Cc1cccc(F)c1)C2=O (stereo not drawn)	none
O=C(/C=C/c1ccccc1)OC[C@H]1O[C@@H](OC(=O)c2cc(O)c(O)c(O)c2)[C@H](O)[C@@H](O)[C@@H]1O	Methyltransferases active
Cc1ccc(-c2n[nH]n3c2nc(=O)c2ccc(C(=O)NCc4cccnc4)cc23)cc1	none
Cc1ccc(N2C(=O)c3cc4sccc4n3CC2(C)C(=O)NC2CCCCCCC2)cc1C (stereo not drawn)	none
N#Cc1cc(-c2ccnc(Nc3ccc(N4CCOCC4)cc3)n2)ccc1OC1CCOCC1	none
CC1=CC(=O)CC(C)(C)C1CCC(C)O[C@@H]1O[C@H](CO[C@@H]2OC[C@@H](O)[C@H](O)[C@H]2O)[C@@H](O)[C@H](O)[C@H]1O (stereo partly drawn)	Methyltransferases active
C=CCn1c(=O)c2ccc(C(=O)NC(C)CC)cc2n2c(=O)n(CC(=O)NC(C)C)nc12 (stereo not drawn)	none
CC1(C(=O)NCc2ccc(F)cc2)Cn2cnc(C(=O)NCc3ccc(F)cc3)c2C(=O)N1C1CC1 (stereo not drawn)	none
COc1cccc(OC)c1-c1cc(C(=O)N[C@@H](CC(C)C)C(=O)O)nn1-c1ccnc2cc(Cl)ccc12	none
Cc1ccccc1CN1C(=O)c2nc3ccccc3n2CC1(C)C(=O)NC1CCCC(C)C1C (stereo not drawn)	none
CCOC(=O)c1cc2n(n1)CC(C)(C(=O)NCCC(C)C)N(c1ccccc1CC)C2=O (stereo not drawn)	none
